# In publication PMC12136788:
# Changes are numbered by the printed parent chain. Whole data set: some 24,000 sequences, median “enrichment r” near 0.99, cut for the highest 2% near 3.7. The full list was thinned out, with the highest values kept by preference.
# T1: UNK ZnF1-3 (human, UniProt Q9C0B0 31-174)
# T1 sequence: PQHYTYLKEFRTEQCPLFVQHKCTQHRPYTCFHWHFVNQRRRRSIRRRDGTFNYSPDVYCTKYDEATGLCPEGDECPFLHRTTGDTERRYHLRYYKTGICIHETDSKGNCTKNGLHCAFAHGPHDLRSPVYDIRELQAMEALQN
# B1: chr12:39756943:39756944:-_ENSG00000139116_ENST00000544797|hu_mus|hu_hu_hu_mus_False|48_78 (ssRNA)
# RNA: GGGAGUUCUACAGUCCGACGAUCGGUUUGGCUGUUACCCCCAAGGGAAUCCUGCAAUAGUCUUGUUAGCUUAGAGUCUCUGUAAGGGACAUGUGUGGCUCUCUUGCUCUUGUCCCCCAAGGCGCUGAUUACAUUCCCAAGAGCCAACAGAGGAUUGAGCAUCA
# B2: chr4:140309118:140309119:+_ENSG00000164134_ENST00000296543|hu_mus|FALSE|FALSE (ssRNA)
# RNA: GGGAGUUCUACAGUCCGACGAUCGUAUCCAGGAGGCAUGAAAGCCAAAGCAUAAGGGAAAAGCUUAUGACAACUUGCUCUGUAGGCUUCGGCAGCUUCUUUACAGUCUCCUAGGCUACCAUCACACAAGGCUUCCAACACCUCCAACAGAGGAUUGAGCAUCA
# B3: chr3:10015032:10015033:+_ENSMUSG00000027533_ENSMUST00000029046|mus_mus|mus_mus_mus_hu_True|1_58 (ssRNA)
# RNA: GGGAGUUCUACAGUCCGACGAUCGUUUUUACCAUCACAAGUGAUGAUACAAUCUGGCUUGGCCAUUGCGCCCAUUUUCCUAAGAGCUAUUCCCACUCCUAGCUCCUUCAUGUAUUCAUCAAAGCCUUUGCUGUCCAUCAGGCGCAACAGAGGAUUGAGCAUCA
# B4: 64658990_64660614_189_3pUTR_ENSMUSG00000024083_ENSMUST00000024889|mouse|control|control (ssRNA)
# RNA: GGGAGUUCUACAGUCCGACGAUCAUCCAAUGAACUGGAACCUGAGGUGUUCUCCUUUGGAACAUCGUCUAGUUCCAACACUUCAUAGUCAUCACCAGCCCGACCCAAGCUUCUUUCAUGCCUGGUCAUACAUGGCUUAAAACUCAACAGAGGAUUGAGCAUCA
# B5: 104713310_104714935_678_CDS_ENSG00000198431_ENST00000397736|human|control|control (ssRNA)
# RNA: GGGAGUUCUACAGUCCGACGAUCAGCGACAUAGGAUGCUCCAACAACCAGGGUCUUACCCGGGCAGUAAGGCAAGGAGAAAAGAUCAUCACUGCUGAUGCAGUAUUCUUUGUCACCAGGGAUGCCCAAGUAACGUGGUCUUUCCAACAGAGGAUUGAGCAUCA
# B6: chr11:4127340:4127341:+_ENSG00000167325_ENST00000300738|hu_mus|hu_hu_hu_mus_False|28_88 (ssRNA)
# RNA: GGGAGUUCUACAGUCCGACGAUCGGCAUAGUCAGGGUGCUUCGUGGUCAAGGUUGCGGCUGUCUCAGCAGCCAGGGUGUCCAGUUCCACUGUGGUGACCCCACUAUACAAGCCUUGGAUUACUUUCAUGGUGAUCUGAGCAGGCAACAGAGGAUUGAGCAUCA
# B7: 65373527_65373647_4270_3pUTR_ENSMUSG00000024589_ENSMUST00000163516|mouse|control|control (ssRNA)
# RNA: GGGAGUUCUACAGUCCGACGAUCAGGGAGGCAGGAGCAAUCGCCACGAGUGAUAUUCGUGAAAAAAAAAAAAAAAAUGGAAACAAAACCAGAUGUGACCUCCAUAAAGUGCCUUCAGAAGGGACGCAGAUACAGCAAAGGAAGCAACAGAGGAUUGAGCAUCA
# B8: chr14:49642940:49642941:-_ENSMUSG00000061244_ENSMUST00000162175|mus_mus|motif|central (ssRNA)
# RNA: GGGAGUUCUACAGUCCGACGAUCUAAAGCAUAAUCAAUAUGCUCAAUACAUAAAAAUUCCACAAGAAUGGUAAAAAUUCGGAAGGCAUUCCUUGGUAAAUCAGAAGGAUCAGAAAGCCUAUGACAUCUUUCAAAGGCUUGUUUCAACAGAGGAUUGAGCAUCA
# B9: chr7:74146866:74146867:+_ENSG00000077809_ENST00000416070|hu_hu|motif|central (ssRNA)
# RNA: GGGAGUUCUACAGUCCGACGAUCUUCCUUUGCAAGUAAUAUCCUCUCCAGGCGAGGAAUUCCGUAAGUAGAUGGCCUUCGGAAAGGAAUUCCUUCAGGAAGUCCUUCUACAUAAAGAUCUUCAACAUGAGACUGGAAAAGAGGCAACAGAGGAUUGAGCAUCA
# B10: chr16:94690093:94690094:+_ENSMUSG00000040785_ENSMUST00000117648|mus_hu|mus_mus_mus_hu_True|68_98 (ssRNA)
# RNA: GGGAGUUCUACAGUCCGACGAUCGGGCUGGGAUGACAGCAGACAGCCCUCGAUUCCAGGGGGAAAAAAAAAUAGCCGAUACUAAUUAAAAAGUGUUAAUGAUUUUUGAAAAUCAGAUUACAUCUAUAAAAGAUGAAAAGCAAACAACAGAGGAUUGAGCAUCA
# B11: chr3:142455422:142455423:-_ENSMUSG00000004591_ENSMUST00000043812|mus_mus|FALSE|FALSE (ssRNA)
# RNA: GGGAGUUCUACAGUCCGACGAUCGGGAGAACAACAGAGUGACAGCCUAGGAGAAAAAAGGGAAAAACAAAACAAAAAUCUAAUAAAAUUCCAGCCCAGUGAAGAUCAUGAUUUGCAAACAGGCAUAUGGUAAGAGCGAUACAACAACAGAGGAUUGAGCAUCA
# B12: 82880966_82885890_579_3pUTR_ENSMUSG00000000627_ENSMUST00000000641|mouse|control|control (ssRNA)
# RNA: GGGAGUUCUACAGUCCGACGAUCGCUGGAAACUGGACACAUCAAUAACCCCGCACUUCGGAUCAAAAGCGAAGGUGCCACACGUGAGGAGGUGAGAGGCAUUGGCAAUGGCGAGAAUCUGGAUAAAAUUGUGACAUUCGUCCUCAACAGAGGAUUGAGCAUCA
# B13: chr3:142455422:142455423:-_ENSMUSG00000004591_ENSMUST00000043812|mus_mus|motif|central (ssRNA)
# RNA: B11 RNA with U80G, A81G
# B14: 21140421_21141420_1149_CDS_ENSG00000141458_ENST00000269228|human|control|control (ssRNA)
# RNA: GGGAGUUCUACAGUCCGACGAUCCUCCAUCCCAUGGACUGGAAAAUCUGAAAACACAGGAGUGAUGGUAAAAGGUGCCUGUCCAUUGUCCUUAUUGAACAUGUAUUCAAUCCAGUUGGUGGCAUUACAGGCGUCAGCGUCCUUCAACAGAGGAUUGAGCAUCA
# B15: chr17:34945718:34945719:+_ENSG00000005955_ENST00000304718|hu_hu|FALSE|FALSE (ssRNA)
# RNA: GGGAGUUCUACAGUCCGACGAUCAUUUAACCGGCAGUAUUUAUUAAAUUUCUCCUUCAGAUGCUGUCGGUAUUGUUCUCUAUUGCUGUAGAAAGACUGGUUAUUAGCCAUAAAUGACUGUAUUUCAUCUUGUGAGAUAAAGAUCAACAGAGGAUUGAGCAUCA
# B16: 90247206_90247326_4093_3pUTR_ENSMUSG00000012422_ENSMUST00000161568|mouse|control|control (ssRNA)
# RNA: GGGAGUUCUACAGUCCGACGAUCUUCUCAGAAGUUAGUCAGGACCCCCUGUAACAAGGGCGAUUGCUAGCACCGUUUGAGAACAUUUAUUAUUACUAGAAGGUAACAAAGGAAGAGAAGAGCAGCCCUAAGAAUUUUCCAUUCCAACAGAGGAUUGAGCAUCA
# B17: chr6:41757443:41757444:+_ENSG00000214736_ENST00000398881|hu_mus|hu_hu_hu_mus_False|98_108 (ssRNA)
# RNA: GGGAGUUCUACAGUCCGACGAUCGAACUGUCUGCUGACCAGAGAAUAGCCGACACUGGGGGAUGGGGGGGCAGUGGGGGGGGGUUCAGGCAAGGAGAGGGAGUCAACUUCAGCUGCCACUCAGGUAGGAUCUUGUGGUCACAGCAACAGAGGAUUGAGCAUCA
# B18: 75758389_75758509_1054_3pUTR_ENSMUSG00000032932_ENSMUST00000046283|mouse|control|control (ssRNA)
# RNA: GGGAGUUCUACAGUCCGACGAUCUCAGAAAGGCCAGGUCUAAACACUCUAUUCACAUGGUGACCAUCUCCUGGGGUGAGCUGGUCUUUUGGCAGUUCAGAGUCACCAUUCUGAGGUUCCUUGCUGUCCUUCCCCUCCACAGUGCAACAGAGGAUUGAGCAUCA
# B19: chr6:41757443:41757444:+_ENSG00000214736_ENST00000398881|hu_mus|hu_hu_hu_mus_False|48_98 (ssRNA)
# RNA: B17 RNA with U28C, C31G, U32C, G33A, C34G, U35A, C90G, A95G
# B20: chr6:41757443:41757444:+_ENSG00000214736_ENST00000398881|hu_mus|hu_hu_hu_mus_False|78_98 (ssRNA)
# RNA: GGGAGUUCUACAGUCCGACGAUCGAACCGUGCAGAGACCAGAGAAUAGCCGACACUGUGGACUCAAGGGGCAGUGGGGGGGGGUUCAGGCAAGGAGAGGGAGUCAACUUCAGCUGCCACUCAGGUAGGAUCUUGUGGUCACAGCAACAGAGGAUUGAGCAUCA
# B21: chr6:41757443:41757444:+_ENSG00000214736_ENST00000398881|hu_mus|hu_hu_hu_mus_False|98_98 (ssRNA)
# RNA: B20 RNA with U58G, A61G, C62A, C64G, A65G, A66G
# B22: chr16:14738297:14738298:+_ENSG00000103429_ENST00000261658|hu_mus|FALSE|FALSE (ssRNA)
# RNA: GGGAGUUCUACAGUCCGACGAUCGUUCAAGGUGGUGGGGUUAACCAGGGUGUCGUAGCAGCAGUGGCAGGAGAACUCGCUCACAGAAAUCUGAGGGCCGCUGCUUCUGACAGGAUGCUCUUCCUCCUGCUCUCUCAUGCUCAGCAACAGAGGAUUGAGCAUCA
# Target: T1, UNK ZnF1-3
# Assay: nsRBNS (natural sequence RNA bind-n-seq); RBNS binding buffer (assumed for nsRBNS): 25 mM Tris pH 7.5, 150 mM KCl, 3 mM MgCl2, 0.01% Triton X-100, 500 ug/ml BSA, 20 U/ml SUPERase-In, 4 C; UNK is unkempt and MSI1 is Musashi-1; names of the RNAs are library labels; protein concentration not given here; high values mean tight binding
row,Binder,binding signal [enrichment R]
1,B1,0.772
2,B2,0.414
3,B3,0.728
4,B4,0.333
5,B5,1.69
6,B6,0.876
7,B7,6.96
8,B8,0.426
9,B9,0.729
10,B10,3.34
11,B11,4.59
12,B12,2.22
13,B13,5.45
14,B14,0.935
15,B15,0.361
16,B16,0.591
17,B17,4.46
18,B18,0.633
19,B19,5.8
20,B20,1.9
21,B21,3.31
22,B22,0.931
